For 5 molecules, composite z-score and z-score results are on record in PubChem BioAssay.

Activity calls are given as the source filed them.

Assay [1] can be described thus: small molecules captured by biotinylated probe aFSTL3 – biochemical, small-molecule microarray, fluorescence 635/667, stem cell growth factor project, primary screen (AID 1064).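 Also: measures binding of the biotinylated anti-FSTL3 antibody to printed compounds.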 To be noted: higher = more signal.
The nature of assay [2]: binders from COS7 lysate, DM2A8 probe, primary screen, torsin A project, cell lysate, small-molecule microarray, fluorescence 635/667 (AID 1065). To be noted: higher = more signal, COS7 lysate expressing mutant human TOR1A.
Assay [3] is described as follows: small molecules captured by biotinylated probe aFGF2 – biochemical, small-molecule microarray, fluorescence 635/667, stem cell growth factor project, primary screen (AID 1067).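 Also: measures binding of biotinylated aFGF2 protein to printed compounds on slides; z-score merges feature fluorescence and signal-to-noise across triplicate slides.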 To be noted: higher = more signal.
Assay [4] can be described thus: small molecules captured by biotinylated probe aFGF10 – biochemical, small-molecule microarray, fluorescence 635/667, stem cell growth factor project, primary screen (AID 1071).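 Also: score merges 667 nm spot intensity and signal to noise from triplicate slides.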 To be noted: higher = more signal.
In assay [5] the target is Neurogenic locus notch homolog protein 2 (Homo sapiens) (UniProt Q04721). The assay is described as follows: small molecules binding Notch2 protein – biochemical, small-molecule microarray, 635 nm fluorescence, stem cell growth factors, primary screen (AID 1073). To be noted: higher = more signal.
Sequence of Neurogenic locus notch homolog protein 2 (Homo sapiens) (Q04721 whole entry, looked up, canonical isoform): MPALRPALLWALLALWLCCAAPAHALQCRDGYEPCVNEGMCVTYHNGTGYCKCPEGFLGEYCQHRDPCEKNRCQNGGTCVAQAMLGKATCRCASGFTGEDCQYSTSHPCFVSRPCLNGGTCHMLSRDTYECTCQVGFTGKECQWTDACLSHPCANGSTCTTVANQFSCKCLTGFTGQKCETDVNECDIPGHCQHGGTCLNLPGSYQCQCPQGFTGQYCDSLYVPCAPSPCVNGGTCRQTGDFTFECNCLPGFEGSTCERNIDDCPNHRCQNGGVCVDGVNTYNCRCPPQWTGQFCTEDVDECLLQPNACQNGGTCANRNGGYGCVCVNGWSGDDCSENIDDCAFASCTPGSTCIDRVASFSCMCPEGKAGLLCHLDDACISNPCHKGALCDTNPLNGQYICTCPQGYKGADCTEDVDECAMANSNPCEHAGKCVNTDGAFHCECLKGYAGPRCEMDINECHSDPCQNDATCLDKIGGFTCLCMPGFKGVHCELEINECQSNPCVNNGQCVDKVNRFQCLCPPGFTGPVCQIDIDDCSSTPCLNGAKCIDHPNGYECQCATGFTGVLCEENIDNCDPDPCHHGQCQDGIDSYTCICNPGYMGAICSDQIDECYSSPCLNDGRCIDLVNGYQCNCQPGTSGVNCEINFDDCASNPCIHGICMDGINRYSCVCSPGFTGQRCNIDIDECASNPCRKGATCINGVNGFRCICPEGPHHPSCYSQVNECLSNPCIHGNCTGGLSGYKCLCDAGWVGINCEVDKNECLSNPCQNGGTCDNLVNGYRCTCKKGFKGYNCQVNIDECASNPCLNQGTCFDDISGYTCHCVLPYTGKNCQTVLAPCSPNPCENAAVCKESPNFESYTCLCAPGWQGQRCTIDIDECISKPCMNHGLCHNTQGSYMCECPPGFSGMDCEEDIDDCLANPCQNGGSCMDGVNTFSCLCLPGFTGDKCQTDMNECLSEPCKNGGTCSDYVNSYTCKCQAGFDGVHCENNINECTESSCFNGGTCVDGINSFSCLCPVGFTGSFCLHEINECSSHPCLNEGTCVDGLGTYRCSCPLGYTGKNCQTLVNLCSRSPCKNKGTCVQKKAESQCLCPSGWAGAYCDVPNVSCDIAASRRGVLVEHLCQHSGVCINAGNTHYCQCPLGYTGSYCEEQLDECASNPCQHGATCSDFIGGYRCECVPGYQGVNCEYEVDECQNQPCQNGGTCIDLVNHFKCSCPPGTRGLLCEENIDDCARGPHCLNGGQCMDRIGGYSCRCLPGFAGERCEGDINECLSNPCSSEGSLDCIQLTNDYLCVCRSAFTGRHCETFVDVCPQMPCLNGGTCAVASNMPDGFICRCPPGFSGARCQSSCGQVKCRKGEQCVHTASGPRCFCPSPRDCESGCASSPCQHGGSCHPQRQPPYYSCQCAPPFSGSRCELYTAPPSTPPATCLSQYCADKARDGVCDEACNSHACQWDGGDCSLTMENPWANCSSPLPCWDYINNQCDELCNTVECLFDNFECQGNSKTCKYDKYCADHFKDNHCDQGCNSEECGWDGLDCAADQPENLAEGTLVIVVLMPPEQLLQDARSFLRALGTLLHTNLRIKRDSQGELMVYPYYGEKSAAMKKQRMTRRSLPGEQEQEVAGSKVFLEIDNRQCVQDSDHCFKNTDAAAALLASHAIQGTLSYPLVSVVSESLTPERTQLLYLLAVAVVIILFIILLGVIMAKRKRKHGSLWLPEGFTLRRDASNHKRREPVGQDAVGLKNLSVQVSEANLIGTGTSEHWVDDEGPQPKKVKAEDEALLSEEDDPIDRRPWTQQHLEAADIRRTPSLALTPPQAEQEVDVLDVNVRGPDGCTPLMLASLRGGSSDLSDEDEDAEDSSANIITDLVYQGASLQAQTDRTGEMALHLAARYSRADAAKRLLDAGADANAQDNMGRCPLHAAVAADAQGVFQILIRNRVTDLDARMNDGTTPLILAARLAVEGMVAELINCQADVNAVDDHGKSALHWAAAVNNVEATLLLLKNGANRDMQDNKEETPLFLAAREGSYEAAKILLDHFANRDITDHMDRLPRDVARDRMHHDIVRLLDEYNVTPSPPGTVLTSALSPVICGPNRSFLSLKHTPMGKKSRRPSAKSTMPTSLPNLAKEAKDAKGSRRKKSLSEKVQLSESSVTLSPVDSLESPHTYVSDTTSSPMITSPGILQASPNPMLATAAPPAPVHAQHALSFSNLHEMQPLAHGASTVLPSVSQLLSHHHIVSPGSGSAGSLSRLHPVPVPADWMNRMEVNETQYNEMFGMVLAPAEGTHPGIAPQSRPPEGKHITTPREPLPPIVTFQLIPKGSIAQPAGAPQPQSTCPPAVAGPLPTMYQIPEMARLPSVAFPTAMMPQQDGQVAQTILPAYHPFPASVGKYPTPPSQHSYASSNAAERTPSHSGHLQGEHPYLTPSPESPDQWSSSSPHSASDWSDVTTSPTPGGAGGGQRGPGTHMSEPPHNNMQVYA
In assay [6] the target is Pro-neuregulin-1, membrane-bound isoform (Homo sapiens) (UniProt Q02297). Nature of the assay: small molecules binding neuregulin-1 protein – biochemical, small-molecule microarray, fluorescence 635/667, psychiatric disease protein project, primary screen (AID 1075).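 Also: score combines 667 nm spot fluorescence with signal to noise.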 The following applies: NRG1 binding, 635 nm fluorescence, higher = more signal.
Sequence of Pro-neuregulin-1, membrane-bound isoform (Homo sapiens) (Q02297 whole entry, looked up, the tested form may be a part, canonical isoform): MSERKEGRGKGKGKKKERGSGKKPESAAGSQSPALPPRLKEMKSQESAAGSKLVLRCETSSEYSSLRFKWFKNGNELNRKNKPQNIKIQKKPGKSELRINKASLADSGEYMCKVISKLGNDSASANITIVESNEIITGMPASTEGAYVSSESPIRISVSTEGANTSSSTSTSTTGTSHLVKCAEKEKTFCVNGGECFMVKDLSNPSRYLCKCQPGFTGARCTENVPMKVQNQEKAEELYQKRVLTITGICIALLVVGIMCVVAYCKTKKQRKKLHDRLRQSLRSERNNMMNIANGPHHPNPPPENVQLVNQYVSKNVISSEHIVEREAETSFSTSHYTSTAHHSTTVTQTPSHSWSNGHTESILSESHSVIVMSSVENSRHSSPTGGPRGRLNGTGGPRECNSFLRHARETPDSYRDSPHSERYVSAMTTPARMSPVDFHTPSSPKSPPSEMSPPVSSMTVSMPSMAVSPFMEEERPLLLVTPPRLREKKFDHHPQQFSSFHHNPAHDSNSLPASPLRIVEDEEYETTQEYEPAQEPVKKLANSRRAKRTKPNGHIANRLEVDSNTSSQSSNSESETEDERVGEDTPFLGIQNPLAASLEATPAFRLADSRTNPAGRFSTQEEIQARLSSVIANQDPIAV
Assay [7] deals with Neuregulin-1 EGF-like domain. The assay is described as follows: small molecules binding NRG1 EGF domain – biochemical, small-molecule microarray, 635 nm fluorescence, primary screen (AID 1081).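 Also: binding of the protein to compounds printed on small-molecule microarray slides.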 To be noted: higher = more signal.
Assay [8] is described as follows: FRG1 expression reporter modulators in myotubes – cell-based, C2C12 myotubes, firefly/Renilla luciferase, luminescence, FRG1 inhibition for FSHD, primary screen (AID 1084). To be noted: FRG1 promoter luciferase, higher = more signal, called active from +8 up or from −8 down.
Assay [9] in a line: small molecules captured by biotinylated probe aFST – biochemical, small-molecule microarray, fluorescence 635/667, stem cell growth factor project, primary screen (AID 1086).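 Also: score merges 667 nm fluorescence with signal-to-noise of each printed compound spot.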 The following applies: higher = more signal.
A short description of assay [10]: binders of probe aHhip on microarray, primary screen, stem cell growth factor project, biochemical, small-molecule microarray, fluorescence 635/667 (AID 1087).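 Also: score merges spot fluorescence at 667nm with spot signal to noise ratio.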 The following applies: higher = more signal.
Assay [11] has as its system PRMT1 (protein arginine N-methyltransferase 1). Nature of the assay: small molecules binding arginine methyltransferase PRMT1 – biochemical, small-molecule microarray, 635 nm fluorescence, primary screen (AID 1088).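 Also: binding of Prmt1 protein to compounds spotted on small-molecule microarray slides.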 To be noted: higher = more signal.
Assay [12] can be described thus: growth effects on S. cerevisiae YJM789 – YJM789 clinical isolate, OD600, 24 h, basal, primary screen (AID 1089).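 Also: growth of clinical yeast isolate S. cerevisiae YJM 789 seeded 1000 cells per well; test concentration not given here.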 To be noted: higher = more signal, called active from +8 up or from −8 down.
A short description of assay [13]: S. pombe growth modifiers, basal conditions – strain 972, OD600, 24 h, no modulator, primary screen (AID 1090).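 Also: basal condition with compound alone and no growth modifier present; test concentration not given here.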 To be noted: S. pombe 972 growth, higher = more signal, called active from +8 up or from −8 down.
Assay [14] in a line: budding yeast growth modifiers under rapamycin – strain BY4716, OD600, 96 h, primary screen (AID 1091). Also: test concentration not given here. To be noted: S. cerevisiae BY4716 + rapamycin, higher = more signal, called active from +8 up or from −8 down.
Assay [15] addresses Torsin-1A-interacting protein 2 (Homo sapiens) (UniProt Q8NFQ8). The assay is described as follows: small molecules binding lysate-expressed LULL1 – cell lysate, human LULL1 lysate, 635/667 nm fluorescence, primary screen (AID 1092).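 Also: probe is lysate of COS7 cells overexpressing human LULL1; score merges per-feature 667 nm fluorescence with signal-to-noise.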 To be noted: small-molecule microarray, hLULL1 lysate binding, 635 nm fluorescence; higher = more signal.
Assay [16] can be described thus: optical density change of DRC41 E. coli – strain DRC41, OD650, 24 h, E. coli filamentation project, primary screen (AID 1093).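 Also: MC1000 strain lacking acrAB efflux and sulA so SOS filamentation is blocked; test concentration not given here.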 The following applies: E. coli DRC41 growth, higher = more signal, called active from +8 up or from −8 down.
Assay [17] can be described thus: probe aLefty2 binding to arrayed compounds – biochemical, biotinylated probe, 635/667 nm fluorescence, primary screen (AID 1094).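 Also: score merges spot fluorescence near 667 nm with spot signal-to-noise ratio.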 To be noted: small-molecule microarray, higher = more signal.
Assay [18] relates to Noggin (protein binding on small-molecule microarray). The assay is described as follows: small molecules binding Noggin protein – biochemical, 635/667 nm fluorescence, primary screen (AID 1095).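 Also: score merges 667 nm feature fluorescence with signal to noise over triplicate slides.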 To be noted: 635 nm fluorescence, higher = more signal.
Assay [19] concerns the target Neurogenic locus notch homolog protein 3 (Homo sapiens) (UniProt Q9UM47). The assay is described as follows: small molecules binding NOTCH3 protein – biochemical, 635/667 nm fluorescence, primary screen (AID 1096). To be noted: small-molecule microarray, 635 nm fluorescence, higher = more signal.
A short description of assay [20]: probe aEGFR binding to arrayed compounds – biochemical, biotinylated probe, 635/667 nm fluorescence, primary screen (AID 1097).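 Also: probe is a biotinylated anti-EGFR antibody binding compounds printed on slides; score combines fluorescence near 667 nm and signal to noise of each spot.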 The following applies: small-molecule microarray, higher = more signal.

Sequence of Torsin-1A-interacting protein 2 (Homo sapiens) (Q8NFQ8 whole entry, looked up): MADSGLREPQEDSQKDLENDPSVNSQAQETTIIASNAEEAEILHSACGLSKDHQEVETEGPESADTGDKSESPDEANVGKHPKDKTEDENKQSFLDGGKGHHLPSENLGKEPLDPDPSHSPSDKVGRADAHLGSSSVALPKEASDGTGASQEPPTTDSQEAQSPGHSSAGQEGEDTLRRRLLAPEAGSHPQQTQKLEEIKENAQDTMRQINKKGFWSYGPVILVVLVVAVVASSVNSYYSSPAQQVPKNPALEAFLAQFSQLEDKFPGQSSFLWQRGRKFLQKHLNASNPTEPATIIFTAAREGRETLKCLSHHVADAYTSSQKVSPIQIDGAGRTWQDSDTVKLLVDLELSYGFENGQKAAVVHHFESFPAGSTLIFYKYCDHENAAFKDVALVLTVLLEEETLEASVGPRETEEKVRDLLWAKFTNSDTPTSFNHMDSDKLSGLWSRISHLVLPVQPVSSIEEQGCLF

As for `C=CCOC(=O)[C@H]1[C@@H]2C(=O)O[C@@H](c3ccccc3)[C@@H](c3ccccc3)N2[C@@H](c2ccc(OCCOC(=O)[C@@H]3C[C@@H]4C(=O)N[C@@H](CC(C)C)C(=O)N4[C@@H]3c3ccc(O)cc3)cc2)[C@]12C(=O)Nc1ccc(I)cc12`, the composite z-score in assay [1] is -0.185; in [2], 0.246; in assay [3] it was -0.158; in assay [4], -0.0479; in [5], 0.672; in assay [6] it was 1.33. Besides, the composite z-score in assay [7] is 1.29; in [9], -0.0054; in [10] it was 0.15; in assay [11], 1.58; in assay [15], 2.44; in assay [17], -0.103. In addition, the results for the composite z-score in assay [18], in assay [19] and in [20] were 1.23, 0.752 and 0.006, respectively. Also, the z-score in assay [8] is -1.13 (inactive); in assay [12] it was -3.69 (inactive); in assay [13], 0.698 (inactive); in assay [14], 3.36 (inactive); in assay [16] it was 0.452 (inactive).

Take `COC(=O)[C@@]1(CCS(=O)(=O)c2ccccc2)N=C(c2ccc(OCCCO)cc2)O[C@H]1c1ccccc1N=[N+]=[N-]`: the composite z-score was -0.0367 in assay [1]; 0.35 in [2]; -0.051 in assay [3]; 0.207 in assay [4]; 1.05 in [5]; 0.573 in assay [6]. Also, the composite z-score in [7] is 1.21; in assay [9], 0.252; in assay [10], -0.0346; in [11], 1.56; in assay [15], 3.29; in assay [17], -0.0341. For the same molecule, the composite z-score in [18] was 0.492; in assay [19], 1.09; in assay [20] it was -0.0968. The z-score was -2.34 (inactive) in assay [8]; 0.349 (inactive) in assay [12]; -0.238 (inactive) in [13]; 34.6 (active) in assay [14]; 0.96 (inactive) in assay [16].

On to `CCCCC(O)C1C=CC2C(=O)NC(=O)C2N1Nc1ccc(Cl)cc1Cl` (stereo not given), for which the composite z-score in [1] was 0.439; in assay [2], -0.384; in assay [3], 0.0127; in assay [4], 0.612; in assay [5], 0.866; in [6], 1.3. For the same molecule, the composite z-score is 1.09 in [7]; 0.691 in assay [9]; -0.27 in [10]; -0.338 in assay [11]; 2.28 in assay [15]; 0.259 in assay [17]. Besides, the composite z-score is -0.314 in assay [18], 0.303 in assay [19] and -0.0232 in assay [20]. Further, the z-score in [8] was 0.0812 (inactive); in assay [12], -25.2 (active); in [13], -8.47 (active); in [14], -1.58 (inactive); in assay [16] it was -1.55 (inactive).

Take `NCCCC[C@@H]1NC(=O)[C@H]2C[C@@H](C(=O)NCc3ccc(F)cc3)[C@@H](c3ccc(O)cc3)N2C1=O`: the composite z-score in assay [1] was determined as 1.85; in assay [2] it was 0.0239; in [3], 0.113; in assay [4], 0.492; in assay [5], 0.531; in assay [6] it was 2.12. Also, the composite z-score in assay [7] came to 1.3; in [9] it was 1.75; in [10], 0.0947; in assay [11], 1.3; in assay [15], 3.3; in assay [17], 0.726. Besides, the composite z-score in [18] is 1.09; in assay [19] it was 0.997; in [20] it was 0.149. The z-score is 5.15 (inactive) in assay [8]; 0.804 (inactive) in assay [12]; 0.368 (inactive) in assay [13]; 0.656 (inactive) in assay [14]; -0.656 (inactive) in assay [16].

As for `CCOC(=O)C1=C(C(=O)OCC)N(S(=O)(=O)CC[Si](C)(C)C)[C@H](c2ccccc2)CC1`, the composite z-score in assay [1] was 0.208; in assay [2], 0.0516; in assay [3] it was -0.0066; in assay [4], 0.2; in [5], 1.53; in assay [6] it was -0.0059. For the same molecule, the composite z-score is 0.884 in [7]; 0.917 in assay [9]; 0.0623 in [10]; 1.03 in assay [11]; 1.84 in assay [15]; 0.138 in [17]. For the same molecule, the composite z-score in assay [18] stood at 0.472; in [19] it was 1.07; in [20] it was 0.108. Besides, the z-score in assay [8] was -2.55 (inactive); in assay [12], 0.807 (inactive); in [13], 1.83 (inactive); in assay [14] it was 1.85 (inactive); in assay [16] it was -0.219 (inactive).
